SMILES strings stand for the structures. Calls of active or inactive are those of the source.

A short description of assay [1]: A549 cell viability effects, profiling panel, calcein-AM fluorescence, 48 h, basal (AID 1162). Conditions: higher = more signal.
The nature of assay [2]: adipocyte viability effects, profiling panel, cell-based, 3T3-L1 adipocytes, calcein-AM fluorescence, 48 h, basal (AID 1163). The conditions noted are these: 3T3-L1 adipocytes viability, higher = more signal.
Assay [3] is described as follows: HepG2 cell viability effects, profiling panel, calcein-AM fluorescence, 48 h, basal (AID 1164). The conditions noted are these: higher = more signal.
A short description of assay [4]: MM1S cell viability effects, profiling panel, calcein-AM fluorescence, 48 h, basal (AID 1165).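 Note: viability of MM1S multiple myeloma cells under basal unstimulated conditions.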 Conditions: higher = more signal.
A short description of assay [5]: basal RPMI8226 viability, no added stimulus, profiling panel, cell-based, calcein-AM fluorescence, 48 h, PK04 Diversity Set (AID 1166).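 Note: cells grown under basal conditions without added stimulus.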 The conditions noted are these: RPMI8226 myeloma viability, higher = more signal.
Assay [6] can be described thus: basal HepG2 mitochondrial membrane potential changes, profiling panel, cell-based, JC-1 fluorescence, 24 h, 100 nL compound (AID 1167). Conditions: higher = more signal.
Assay [7] in a line: basal 3T3-L1 adipocyte mitochondrial potential changes, profiling panel, cell-based, JC-1 fluorescence, 3T3-L1 adipocytes, 24 h, 100 nL compound (AID 1168). Conditions: JC-1 mitochondrial fluorescence, higher = more signal, called active from +8 up or from −8 down.
Assay [8] can be described thus: basal RPMI8226 mitochondrial membrane potential changes, profiling panel, cell-based, JC-1 fluorescence, 24 h, 100 nL compound (AID 1169). Conditions: RPMI8226 myeloma, JC-1 mitochondrial potential fluorescence, higher = more signal.
Assay [9] is described as follows: basal MM1S mitochondrial membrane potential changes, profiling panel, cell-based, JC-1 fluorescence, 24 h, 100 nL compound (AID 1170). Conditions: higher = more signal.
A short description of assay [10]: A549 lung cancer cell viability effects, profiling panel, resazurin fluorescence, 24 h, PK04 Diversity Set (AID 1171). Conditions: higher = more signal, called active from +8 up or from −8 down. (Resazurin is reduced to fluorescent resorufin, in cell work by metabolically active cells.)
Note: test concentration not given here.

On to `CCOC(=O)C[C@H]1[C@H](OC(=O)Cc2ccc3c(c2)OCO3)[C@@H](NC(=O)CC(C)C)c2cc(OCCCO)ccc2N1C(=O)Cc1ccc(OC)cc1`, for which the z-score in assay [1] was 0.777; in assay [2], 0.413; in [3] it was 1.63; in assay [4] it was -0.322; in assay [5] it was 0.791; in assay [6], 3.73. Further, the z-score in assay [7] is 0.31 (inactive); in [8], 0.139; in assay [9] it was -0.19; in [10] it was -0.581 (inactive).
Regarding `O=C1C=C(c2ccccc2)C(=O)c2ccc([C@H]3Oc4ccccc4S(=O)(=O)N4CCC[C@@H]34)cc21`, the z-score in assay [1] was -0.309; in assay [2], -0.319; in assay [3], -1.07; in assay [4], -3.23; in assay [5] it was -4.03; in assay [6] it was -3.82. For the same molecule, the z-score in assay [7] was -1.83 (inactive); in [8] it was -1.23; in assay [9], -2.69; in assay [10] it was -0.602 (inactive).
Regarding `O=C1OCCC/C=C\[C@H]2OC34C=CCN(CCN5CCOCC5)C(=O)[C@H]3N(CCCCCCO)C(=O)[C@@H]4C12` (stereo not given in full), the z-score is 0.26 in [1]; 1.3 in assay [2]; 1.18 in assay [3]; 1.54 in assay [4]; 0.279 in assay [5]; 0.538 in assay [6]. In addition, the z-score in assay [7] is 0.587 (inactive); in assay [8], 0.0622; in [9], -0.955; in [10], -0.168 (inactive).
Consider `COc1ccc([Si](C)(C)[C@@H]2[C@@H](CCO)O[C@]3(C(=O)N(Cc4ccc(N5CCCCC5=O)cc4)c4ccccc43)[C@H]2C)cc1`, for which the z-score in assay [1] is 0.108; in assay [2], -0.686; in [3], -0.347; in assay [4] it was -2.8; in [5] it was -3.05; in [6], 0.714. For the same molecule, the z-score is 1.25 (inactive) in [7], 0.88 in assay [8], 0.572 in assay [9] and -1.78 (inactive) in assay [10].
`O=C1NC(=O)C2C1C=CC(C(O)CCc1ccccc1)N2Nc1ccc(Cl)cc1Cl` (stereo not given): the z-score in assay [1] is -0.308; in [2], -0.217; in [3], -0.588; in [4] it was -2.19; in assay [5], -1.19; in assay [6], -2.19. The z-score in [7] was -1.75 (inactive); in [8] it was -0.236; in assay [9] it was -0.0222; in assay [10], -0.768 (inactive).
`CC(C)N1CC=CC23O[C@@H]4C=CCOC(=O)[C@@H]4[C@H]2C(=O)N(CCCO)[C@@H]3C1=O` (stereo not given in full): the z-score was 0.555 in assay [1]; 2.67 in assay [2]; -1.01 in assay [3]; 0.34 in [4]; -0.258 in [5]; -0.4 in assay [6]. For the same molecule, the z-score in [7] is 0.253 (inactive); in assay [8], 0.354; in [9], -1.5; in assay [10], 0.108 (inactive).
In the case of `CCCC[C@@H]1C[C@H]1[C@@H](NC(=O)Cc1ccccc1)c1ccc(-c2ccccc2)cc1`, the z-score was -0.902 in assay [1]; -0.12 in assay [2]; -0.323 in [3]; -0.378 in [4]; -1.48 in assay [5]; -0.929 in [6]. The z-score in assay [7] was -0.118 (inactive); in assay [8], 0.043; in assay [9], -1.71; in [10] it was 0.261 (inactive).
Regarding `[N-]=[N+]=Nc1ccccc1[C@H]1OC(c2ccc(OCCCO)cc2)=N[C@@]1(Cc1ccccc1)C(=O)N1CCCCC1`, the z-score is -0.127 in [1]; -0.019 in assay [2]; -0.683 in assay [3]; -3.09 in [4]; -3.83 in assay [5]; -0.251 in [6]. Moreover, the z-score is 1.44 (inactive) in [7], -1.15 in assay [8], -2.77 in assay [9] and -2.29 (inactive) in assay [10].
As to `CCOC(=O)C1CCCCN1` (stereo not given), the z-score in [1] is -0.293; in assay [2] it was 0.542; in assay [3], 0.0621; in assay [4] it was 0.481; in assay [5], 0.166; in assay [6], -0.319. Besides, the z-score in [7] was 0.121 (inactive); in assay [8], 0.292; in [9], 0.319; in [10], -0.642 (inactive).
As to `O=C1OCC=C[C@H]2OC34C=CCN(Cn5nnc6ccccc65)C(=O)[C@H]3N(CCCO)C(=O)[C@@H]4[C@@H]12` (stereo not given in full), the z-score in assay [1] is -0.267; in assay [2] it was 0.832; in assay [3], -0.64; in assay [4] it was 0.266; in assay [5], 0.0897; in assay [6] it was -0.541. The z-score in assay [7] is 0.904 (inactive); in assay [8] it was -0.252; in assay [9] it was -1.33; in assay [10] it was -0.813 (inactive).
On to `CCCCC=C[C@@H](NC(=O)c1ccc(-c2ccccc2)cc1)c1ccccc1`, for which the z-score in [1] is -1.58; in assay [2], -0.768; in assay [3], -1.47; in assay [4] it was -0.795; in assay [5], -2.1; in [6] it was -4.15. Also, the z-score in assay [7] was 0.045 (inactive); in assay [8] it was -0.741; in assay [9], -0.819; in [10], -0.305 (inactive).
On to `COCCOC(=O)N1C(=O)[C@@]2(c3ccccc31)[C@H](C(=O)N1CCN(c3ncccn3)CC1)[C@H]1C(=O)O[C@H](c3ccccc3)[C@H](c3ccccc3)N1[C@@H]2c1ccc(O)cc1`, for which the z-score is -0.337 in assay [1]; 0.176 in assay [2]; 0.102 in assay [3]; -1.41 in [4]; -0.441 in assay [5]; 0.745 in assay [6]. For the same molecule, the z-score in assay [7] was -0.107 (inactive); in assay [8] it was 0.263; in [9], 0.0963; in assay [10], 1.19 (inactive).
For `CO[C@]12C=C(Br)[C@@H](C[C@@H]1c1cccc(C)c1)[C@@]1(CO1)C2=O`, the z-score in assay [1] was -0.406; in [2], 0.287; in assay [3] it was -0.932; in [4], -2.16; in assay [5], -0.643; in [6] it was -1.11. The z-score in [7] is -0.295 (inactive); in assay [8], -0.107; in assay [9], -0.693; in assay [10], 0.862 (inactive).
Turning to `COC(=O)[C@@]1(Cc2ccc(F)cc2)[C@H]2c3cc(C(=O)N(C)C)n(CCc4ccc(O)c(OC)c4)c3C[C@H]2CN1C(=O)c1ccccc1`, the z-score in [1] is 0.558; in assay [2], -0.306; in [3] it was 0.364; in assay [4], -0.254; in [5] it was -0.364; in assay [6], -0.27. Besides, the z-score was -0.763 (inactive) in [7], -0.266 in assay [8], 0.564 in assay [9] and -0.905 (inactive) in assay [10].
Consider `O=C1C2C=CC(C(O)c3ccc(Br)cc3)N(Nc3ccccc3F)C2C(=O)N1c1ccccc1` (stereo not given), for which the z-score is 1.79 in [1]; 0.085 in [2]; 0.418 in assay [3]; 1.05 in assay [4]; -0.0004 in [5]; -0.629 in [6]. Besides, the z-score in assay [7] is -1.56 (inactive); in assay [8], 0.417; in assay [9], -1.46; in assay [10], 0.0502 (inactive).

Source of the values: PubChem BioAssay.
